What all share (conditions): concentration: 10 µM; 24 h
The subject of experiment [1] is HCC1569. Description: cell number relative to DMSO (% of DMSO); higher = more cells (less growth inhibition / toxicity). An outline of the steps: (§1)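 Using 384-well plates with 800 cells per well in RPMI plus 10% FBS, HCC1569 and TDF cells were exposed to compounds at 10 µM, in triplicate, for 24 h at 37 °C. Imaging of six fields per well at ×10 followed H1.0 and DAPI staining. The reported quantity, H1.0 nuclear intensity or cell number, is a median of replicates given as percent of the plate control, and HCC1569 values were smoothed for positional effects.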

Experiment [2] relates to TDF. The experiment is described as above. An outline of the steps:
as §1

Experiment [3] concerns TDF. The experiment in a line: H1.0 immunofluorescence intensity relative to DMSO (% of DMSO); higher = stronger H1.0 induction, active = 120 or more. The procedure, abridged:
as §1

Experiment [4] deals with HCC1569. Description: H1.0 immunofluorescence intensity relative to DMSO (% of DMSO); higher = stronger H1.0 induction, active = 140 or more. The procedure, abridged:
as §1

The record followed here is the supplement of paper PMC7156485.

Each structure is given as a SMILES string. ± gives the standard deviation of the averaged measurements.
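Wherever H1.0 immunofluorescence intensity relative to DMSO is given: TDF is a line of transformed human dermal fibroblasts of mesenchymal origin.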
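Wherever cell number relative to DMSO is given: TDF denotes transformed human dermal fibroblasts of mesenchymal origin.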

Regarding `O=C1C(=Cc2ccc(O)c(O)c2)Oc2c1ccc(OC1OC(CO)C(O)C(O)C1O)c2O` (stereo not drawn) [Maritimein], the cell number was found to be 99.5 with HCC1569 [1] and 94.8 in the experiment on TDF [2]. Further, the values for the H1.0 immunofluorescence intensity with TDF [3] and in the experiment on HCC1569 [4] were 102 (inactive) and 99.6 (inactive), respectively.

On to `CCCn1c(=O)c2c(ncn2C)n(CCC)c1=O` [1,3-Dipropyl-7-methylxanthine], for which the values for the cell number in the experiment on HCC1569 [1] and in the experiment on TDF [2] were 99.5 and 101, respectively. The figures for the H1.0 immunofluorescence intensity in the experiment with TDF [3] and in the experiment on HCC1569 [4] were 93.1 (inactive) and 94.8 (inactive), respectively.

For the compound `CC(C)Cn1cnc2c(N)nc3ccccc3c21` [Imiquimod], the cell number in the experiment with HCC1569 [1] is 102; with TDF [2], 93.4. Further, the H1.0 immunofluorescence intensity is 95.3 (inactive) in the experiment on TDF [3] and 108 (inactive) in the experiment with HCC1569 [4].

As for `O=C(Nc1c(Cl)cncc1Cl)c1ccc(OC(F)F)c(OCC2CC2)c1`, the cell number in the experiment with HCC1569 [1] is 99.9; with TDF [2], 92.1. Also, the H1.0 immunofluorescence intensity in the experiment on TDF [3] was 95.6 (inactive); in the experiment on HCC1569 [4] it was 101 (inactive).

In the case of `O=C1N(c2ccccc2)c2ccccc2C1(Cc1ccncc1)Cc1ccncc1` [Linopirdine], the results for the cell number with HCC1569 [1] and in the experiment with TDF [2] were 108 and 112, respectively. The H1.0 immunofluorescence intensity is 93.9 (inactive) in the experiment on TDF [3] and 94.7 (inactive) in the experiment on HCC1569 [4].

Consider `CCCC1CC(C(=O)NC(C(C)Cl)C2OC(SC)C(O)C(O)C2O)N(C)C1.Cl` (stereo not drawn) [Clindamycin.HCl], for which the cell number amounted to 111 in the experiment with HCC1569 [1] and 110 in the experiment with TDF [2]. Moreover, the H1.0 immunofluorescence intensity in the experiment with TDF [3] was 106 (inactive); in the experiment on HCC1569 [4], 91.3 (inactive).

Regarding `CN(C)CCCN1c2ccccc2Sc2ccccc21.Cl` [Promazine hydrochloride], the cell number in the experiment with HCC1569 [1] is 103; in the experiment with TDF [2] it was 107. The H1.0 immunofluorescence intensity with TDF [3] is 118 (inactive); with HCC1569 [4] it was 110 (inactive).

Take `CCc1cc(Cl)c(OC)c(C(=O)NCC2CCCN2CC)c1O.Cl` (stereo not drawn) [S-(-)-Eticlopride hydrochloride]: the cell number in the experiment on HCC1569 [1] turned out to be 102; in the experiment with TDF [2], 110. Moreover, the H1.0 immunofluorescence intensity is 103 (inactive) with TDF [3] and 97.8 (inactive) in the experiment with HCC1569 [4].

With `CC(=O)O/N=C1\C(=O)N(Cc2cc(Cl)ccc2Cl)c2ccc(Cl)cc21`, the figures for the cell number in the experiment with HCC1569 [1] and in the experiment on TDF [2] were 99.5 and 107, respectively. Further, the results for the H1.0 immunofluorescence intensity in the experiment with TDF [3] and in the experiment on HCC1569 [4] were 97.2 (inactive) and 99.5 (inactive), respectively.

Consider `CC(C)CC(NC(=O)C(COC(C)(C)C)NC(=O)C(Cc1ccc(O)cc1)NC(=O)C(CO)NC(=O)C(Cc1c[nH]c2ccccc12)NC(=O)C(Cc1cnc[nH]1)NC(=O)C1CCC(=O)N1)C(=O)NC(CCCN=C(N)N)C(=O)N1CCCC1C(=O)NNC(N)=O` (stereo not drawn) [Goserelin], for which the cell number in the experiment on HCC1569 [1] came out at 100; in the experiment with TDF [2], 105. The H1.0 immunofluorescence intensity is 94.5 (inactive) with TDF [3] and 103 (inactive) in the experiment on HCC1569 [4].

As to `Cc1c(Cl)cccc1Nc1ccccc1C(=O)O` [Tolfenamic acid], the cell number in the experiment on HCC1569 [1] and in the experiment with TDF [2] was 105 in each case. The H1.0 immunofluorescence intensity with TDF [3] is 104 (inactive); in the experiment with HCC1569 [4], 95 (inactive).

As for `O=C1CCC(N2C(=O)c3ccccc3C2=O)C(=O)N1` (stereo not drawn) [Thalidomide], the cell number in the experiment with HCC1569 [1] was 101; with TDF [2] it was 102. The values for the H1.0 immunofluorescence intensity in the experiment on TDF [3] and in the experiment on HCC1569 [4] were 97.1 (inactive) and 96.7 (inactive), respectively.

Consider `NCCCC(O)(P(=O)([O-])O)P(=O)(O)O` [Alendronate], for which the values for the cell number in the experiment on HCC1569 [1] and in the experiment on TDF [2] were 106 and 102, respectively. Also, the H1.0 immunofluorescence intensity was 94.3 (inactive) in the experiment on TDF [3] and 117 (inactive) in the experiment on HCC1569 [4].

For the compound `CC1OC(OCC2OC(Oc3cc(O)c4c(c3)OC(c3ccc(O)c(O)c3)CC4=O)C(O)C(O)C2O)C(O)C(O)C1O` (stereo not drawn) [Eriocitrin], the cell number with HCC1569 [1] worked out at 101; with TDF [2] it was 119. Besides, the values for the H1.0 immunofluorescence intensity with TDF [3] and in the experiment with HCC1569 [4] were 89 (inactive) and 84 (inactive), respectively.

Consider `COc1ccc(Br)cc1S(=O)(=O)NC(=O)/C=C/c1ccccc1Cc1ccc2ccccc2c1`, for which the values for the cell number in the experiment on HCC1569 [1] and with TDF [2] were 98.1 and 103, respectively. Besides, the H1.0 immunofluorescence intensity is 90.2 (inactive) in the experiment with TDF [3] and 103 (inactive) with HCC1569 [4].

As for `CNCCC=C1c2ccccc2CCc2ccccc21.Cl` [Nortriptyline hydrochloride], the cell number with HCC1569 [1] is 88.9; in the experiment with TDF [2] it was 93.9. In addition, the H1.0 immunofluorescence intensity in the experiment with TDF [3] was 109 (inactive); in the experiment on HCC1569 [4], 117 (inactive).

For the compound `Nc1sc2c(c1C(=O)c1ccc(Cl)cc1)CCCC2`, the cell number amounted to 102 with HCC1569 [1] and 96.8 with TDF [2]. The results for the H1.0 immunofluorescence intensity in the experiment on TDF [3] and in the experiment on HCC1569 [4] were 95 (inactive) and 98.9 (inactive), respectively.

On to `CN(C)S(=O)(=O)c1ccc2c(c1)C(=Cc1cc3c([nH]1)CCCC3)C(=O)N2`, for which the figures for the cell number with HCC1569 [1] and with TDF [2] were 72.9 and 48, respectively. In addition, the values for the H1.0 immunofluorescence intensity in the experiment on TDF [3] and in the experiment on HCC1569 [4] were 97.5 (inactive) and 184 (active), respectively.

Turning to `CCOC(=O)c1c2c3c(cccc3[nH]c1=O)C(=O)c1ccccc1-2`, the cell number stood at 99.7 with HCC1569 [1] and 108 with TDF [2]. The H1.0 immunofluorescence intensity in the experiment with TDF [3] was 94.2 (inactive); in the experiment on HCC1569 [4], 99.9 (inactive).

Consider `COc1ccccc1OCCNCC(O)COc1cccc2[nH]c3ccccc3c12` (stereo not drawn) [Carvedilol], for which the cell number in the experiment on HCC1569 [1] turned out to be 92.6 ± 15; in the experiment with TDF [2], 104 ± 4.5. Besides, the H1.0 immunofluorescence intensity with TDF [3] is 99.3 (inactive); with HCC1569 [4], 106 (inactive).

Take `O=c1c2ccccc2[nH]c(=S)n1CCN1CCC(=C(c2ccc(F)cc2)c2ccc(F)cc2)CC1` [Diacylglycerol Kinase Inhibitor II]: the cell number turned out to be 105 ± 1.1 in the experiment on HCC1569 [1] and 93.8 ± 1.5 in the experiment on TDF [2]. Besides, the H1.0 immunofluorescence intensity with TDF [3] is 93.9 (inactive); in the experiment with HCC1569 [4], 94.1 (inactive).

On to `O=c1cc(-c2ccccc2)[nH]c2nc(Cl)ccc12` [7-Chloro-4-hydroxy-2-phenyl-1,8-naphthyridine], for which the results for the cell number in the experiment with HCC1569 [1] and with TDF [2] were 76.7 and 20.4, respectively. Moreover, the H1.0 immunofluorescence intensity with TDF [3] is 141 (active); in the experiment on HCC1569 [4], 116 (inactive).
